A selection: hits, their analogues and other compounds. The true share with any hit is near 9.8%.
ALDH1A1 inh: qHTS Assay for Inhibitors of Aldehyde Dehydrogenase 1 (ALDH1A1) | Purified ALDH1A1, NADH fluorescence, propionaldehyde substrate | Potency, µM (doses to about 75.3 µM), for inactives: top-dose activity, negative = inhibition, usual class: inhibitors | 7.3% of 220,000 active | Aldehyde dehydrogenase 1A1 (Homo sapiens), P00352;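 further: potency means the concentration at half of the fitted maximal effect; plate controls were no enzyme wells and a reference inhibitor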
KDM4E inh: qHTS Assay for Inhibitors of Human Jumonji Domain Containing 2E (JMJD2E); Lysine-specific demethylase 4E (Homo sapiens), B2RXH2; AID 2147, 2009; Potency, µM (series often up to 57.1 µM), for the others: at the top dose activity change, negative = inhibition, usual class: inhibitors; 1.6% of 230,000 active; JMJD2E catalytic domain, FDH-coupled NADH fluorescence (FDH is formaldehyde dehydrogenase);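 further: potency means the concentration at half of the fitted maximal effect; 0% = wells with enzyme and -100% = buffer wells without enzyme; nearly all actives have a fitted effect of over 50% in size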
HPGD block: qHTS Assay for Inhibitors of HPGD (15-Hydroxyprostaglandin Dehydrogenase); purified HPGD, NADH fluorescence kinetic, PGE2 substrate; Potency, µM, inactives show at the highest dose activity change, negative = inhibition, hits mostly inhibitors; 4.3% of 150,000 active; AID 894, 2007; further: potency means the concentration at half of the fitted maximal effect; on the % scale 0 is the no-effect control and ±100 the full control effect
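20 nM HPGD preincubated 15 min at room temperature with compound in 50 mM Tris-HCl pH 8, 0.01% Tween 20. Started with 1 mM NAD+ and 30 uM prostaglandin E2; NADH fluorescence (360/450 nm) read 5 times over 30-s intervals, last minus first.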
HTT ATP protect: qHTS Multiplex Assay to Identify Dual Action Probes in a Cell Model of Huntington: Cytoprotection (ATP) | AID 1471, 2008 | Potency, µM (top dose mostly 56.4 µM), without a hit: cytoprotection (ATP increase), most hits filed as activators | 0.14% of 230,000 active | PC12 HTT-Q103 induced, cytoprotection, ATP luminescence, 40 h; active means well fitted curve in the direction sought with a large enough effect; inconclusive means small, poorly fitted or top-dose-only effect, or another doubt; inactive means no such curve, though single readings can be large; an effect the other way counts as inactive or inconclusive; further: potency means the concentration at half of the fitted maximal effect; % of control where 0% means no effect; nearly all actives have a fitted effect of over 45% in size
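PC12 cells stably carrying ecdysone-inducible Htt exon 1 (Q103)–GFP were induced with 100 nM tebufenozide (final) alongside library compounds in a dose series. Cytoprotection was scored as retained ATP by ATPlite luminescence.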
HttQ103 aggreg: qHTS Multiplex Assay to Identify Dual Action Probes in a Cell Model of Huntington: Aggregate Formation (GFP); PC12 HttQ103-GFP aggregates, Acumen cytometry, 40 h; Potency, µM (top dose mostly 46.1 µM), inactives show at the highest dose activity change, negative = inhibition, usual class: inhibitors; 1.1% of 220,000 active; AID 1688, 2009; active means well fitted curve in the direction sought with a large enough effect; inconclusive means small, poorly fitted or top-dose-only effect, or another doubt; inactive means no such curve, though single readings can be large; an effect the other way counts as inactive or inconclusive; further: potency means the concentration at half of the fitted maximal effect; on the % scale 0 is the no-effect control and ±100 the full control effect; nearly all actives have a fitted effect of over 60% in size
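Quantitative HTS on tebufenozide-induced (100 nM) PC12 cells stably expressing polyQ103 Huntingtin exon 1–GFP. Reduction of bright GFP aggregates, detected by laser scanning cytometry after lysis, identified actives across the titration.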
CBFb-RUNX1 inh: qHTS Assay for Compounds Blocking the Interaction Between CBF-beta and RUNX1 for the Treatment of Acute Myeloid Leukemia; AlphaScreen CBFb-His/RUNX1-biotin binding, biochemical; 230,000 tested, under 10 active; AID 1477, 2009; Potency, µM (series often up to 59.8 µM), without a hit: at the top dose activity, negative = inhibition, most hits filed as inhibitors; active means well fitted curve in the direction sought with a large enough effect; inconclusive means small, poorly fitted or top-dose-only effect, or another doubt; inactive means no such curve, though single readings can be large; an effect the other way counts as inactive or inconclusive; further: % of control where 0% means no effect
Target sequence (Q01196 whole entry, looked up): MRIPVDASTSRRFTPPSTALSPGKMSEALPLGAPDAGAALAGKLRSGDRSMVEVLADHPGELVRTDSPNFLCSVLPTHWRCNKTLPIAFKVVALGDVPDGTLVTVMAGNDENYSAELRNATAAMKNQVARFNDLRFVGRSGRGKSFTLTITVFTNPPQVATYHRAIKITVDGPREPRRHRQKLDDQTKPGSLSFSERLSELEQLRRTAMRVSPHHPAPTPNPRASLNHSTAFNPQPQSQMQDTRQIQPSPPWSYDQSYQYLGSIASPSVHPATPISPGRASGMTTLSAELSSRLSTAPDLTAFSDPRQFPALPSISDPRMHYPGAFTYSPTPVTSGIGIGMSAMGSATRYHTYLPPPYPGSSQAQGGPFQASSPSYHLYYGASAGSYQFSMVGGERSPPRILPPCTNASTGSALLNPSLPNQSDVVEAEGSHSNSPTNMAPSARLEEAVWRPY
Target sequence (Q13951 whole entry, looked up): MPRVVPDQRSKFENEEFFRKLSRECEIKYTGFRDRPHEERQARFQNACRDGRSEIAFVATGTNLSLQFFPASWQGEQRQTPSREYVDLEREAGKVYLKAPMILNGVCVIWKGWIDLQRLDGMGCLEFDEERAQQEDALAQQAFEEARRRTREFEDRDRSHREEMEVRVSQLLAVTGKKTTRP
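Bead-based AlphaScreen assay; binding partners His-tagged CBF-beta and biotinylated RUNX1 at 30 nM each. Compound exposure 15 min after a 20-min protein preincubation; bead step 90 min; all steps at room temperature.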
* marks the source's active call; other numbers are inactive results; ? = inconclusive; · = no result shown; [ ] = remark or other dose. Unless noted, the call rests on the fitted dose curve; in most records, active means well fitted inhibition curve with a large enough effect (not every such curve was filed as active); inconclusive means small, poorly fitted or top-dose-only effect, or another doubt; inactive means no such curve, though single readings can be large or run the other way.

SMILES | ALDH1A1 inh | KDM4E inh | HPGD block | HTT ATP protect | HttQ103 aggreg | CBFb-RUNX1 inh
CCN(C(=O)CN1CC(C)OC(C)C1)c1c(N)n(Cc2ccccc2)c(=O)[nH]c1=O (configuration not stated) | 2% | 5% | · | -16% | 3% | -2%
COc1ccc(CNc2ncnc3ccc(-c4cccc(C#N)c4)cc23)c(OC)c1 | ? | · | · | -99% | · | ·
COc1ccc(C2NC(=S)NC(C)=C2C(=O)c2ccccc2)cc1OC (configuration not stated) | 11µM* | -16% | -13% | 32%[10 µM] | 3% | -1%
COc1ccc(CN2CCC(C(=O)N(C)CCc3ccc(OC)c(OC)c3)CC2)c(OC)c1 | -6% | -26% | -5% | -8%[10 µM] | 19% | 9%
O=C(OCC#CCSc1nnc(-c2ccccc2)o1)c1cccs1 | 20µM* | -9% | 16µM* | -14% | 18% | 15%
OCCC1CN(Cc2cc(F)ccc2-n2cccn2)CCN1C1CCCC1 (configuration not stated) | · | 4% | · | 8%[10 µM] | 15%[9.22 µM] | 2%
CC(C)OC(=O)CSc1nnc(-c2ccc(C(C)(C)C)cc2)n1N | 18µM* | -14% | 18µM* | -5%[10 µM] | -3% | 19%
O=S1(=O)c2ccccc2N=NN1Cc1ccc(Cl)cc1 | 2.4µM* | 3% | 28µM* | -55%[10 µM] | 10% | -2%
C=CCn1c(SCC(=O)c2c(N)n(CCC)c(=O)n(C)c2=O)nc2sc(CC)cc2c1=O | 0% | -4% | -19% | -24% | -18% | 3%
Cc1cc(C)c(OCC(=O)N(Cc2ccc(N(C)C)cc2)C2CCS(=O)(=O)C2)c(C)c1 (configuration not stated) | · | 8% | · | 27%[10 µM] | 5%[9.22 µM] | -4%
CCN(CC)S(=O)(=O)c1ccc(N2CCCC2)c(NS(=O)(=O)c2ccc(OC)cc2)c1 | 2.5µM* | -10% | -6% | 15%[10 µM] | 2% | -10%
CCCC/C(C)=N/NC(=O)Nc1ccccc1 | 15% | 8% | -8% | 0% | -5% | 2%
CCCCC[C@H](O)/C=C/C=C\C/C=C\C=C\[C@@H](O)CCCC(=O)O | 3% | -3% | -7% | 1% | · | -8%
O=C(Nc1ccc(Br)cc1)N1CCCCCCC1 | 0% | 7% | -9% | -20% | -4% | 5%
Cc1ccc(NC(=S)N(CCCN2CCOCC2)Cc2cccnc2)cc1C | -1% | 4% | · | -35% | 26% | 12%
Cc1ccc(NC(CC(=O)c2ccccc2)C(=O)O)cc1Cl (configuration not stated) | · | ? | · | -3%[10 µM] | 10%[9.22 µM] | 1%
O=C1c2ccccc2-c2c1cccc2C(=O)N1CCN(C(=O)c2ccco2)CC1 | 16µM* | 0% | -10% | 5% | 28% | 1%
O=C(O)[C@H](O)[C@@H](O)[C@H](O)[C@H](O)CO | · | · | · | ? | 7% | ·
Cc1cc(C(=O)CSCCCn2c(=O)[nH]c3ccccc32)c(C)n1C | -14% | -1% | -11% | -2%[10 µM] | 27% | -9%
Fc1ccc(CNC(=S)Nc2ccc(Cl)cc2)cc1 | 2% | 8% | -15% | -8% | -24% | 2%
Cn1c(=O)c2c(nc(NCCOc3ccc(F)cc3)n2C)n(C)c1=O | -1% | -16% | · | 2%[10 µM] | -9%[9.22 µM] | 16%
O=C(O)CCCC(=O)Nc1ccc(N2CCCC2)cc1 | 2% | -4% | -1% | -20%[10 µM] | 15% | 8%
NS(=O)(=O)c1ccc(NC(=S)NCc2ccc3c(c2)OCO3)cc1 | 22µM* | -7% | · | 3%[10 µM] | ? | -1%
CC(C)NC(=S)N=Nc1c(O)[nH]c2ccc([N+](=O)[O-])cc12 | 10µM* | 14% | · | -22%[10 µM] | -18% | 1%
CCOC(=O)c1sc(NC(=O)c2ccncc2)c(C#N)c1C | 3.2µM* | -5% | 14µM* | · | 20µM* | 7%
SMILES | ALDH1A1 inh | KDM4E inh | HPGD block | HTT ATP protect | HttQ103 aggreg | CBFb-RUNX1 inh
Cc1cc(C(=O)Nc2ccc(N3CCCC3)c(Cl)c2)ccc1[N+](=O)[O-] | 20µM* | 0% | -11% | -2%[10 µM] | -21% | ?
N#Cc1cc2ccccc2nc1SCC(=O)Nc1ccc(S(=O)(=O)N2CCCC2)cc1 | 10µM* | 1% | -13% | 20% | -11% | 0%
Cc1cc(C(F)(F)F)nn1CC(=O)NNC(=S)Nc1cccc(Cl)c1 | 20µM* | 12% | -5% | -3% | 7% | 0%
O=C(/C=C/c1ccco1)NCc1ccc2c(c1)OCO2 | 20µM* | -18% | · | -30% | 16% | -11%
COc1cc(C(=O)N[C@H](C(=O)Nc2nnc(C3CC3)s2)C(C)C)cc(OC)c1OC | ? | -2% | · | 7%[10 µM] | 8%[9.22 µM] | 8%
CC1CCCC(C)N1C(=O)COC(=O)c1ccc(O)cc1 (configuration not stated) | -3% | 3% | ? | 6% | 46% | 6%
CCn1cc(C(=O)NCc2ccco2)c(=O)c2cc(S(=O)(=O)N3CCC(C)CC3)ccc21 | ? | 1% | -21% | -62%[0.074 µM] | ? | -3%
COc1ccc(CCC(=O)NCCc2cn3c(C)csc3n2)cc1 | 18µM* | -4% | -6% | -4% | -3% | -1%
Cn1c(NC(=O)Cc2cccc3ccccc23)cc(=O)n(C)c1=O | 14µM* | 4% | · | -39% | 6% | 8%
COc1cc(NC(=S)NC(=O)c2ccccc2F)ccc1NC(=O)c1ccco1 | 32µM* | -4% | -26% | 36%[0.074 µM] | 4% | 2%
O=C(CSc1nc2cccnc2n1Cc1ccccc1)NCc1ccco1 | 25µM* | -20% | 32µM* | 6%[10 µM] | -8% | -6%
CCCN1C(=O)/C(=N\OCC(=O)Nc2ccc(C(C)C)cc2)c2ccccc21 | 0.5µM* | -2% | -24% | 30%[10 µM] | -10% | -15%
CCOc1ccccc1C1C(C(=O)Nc2ccccc2OC)=C(C)Nc2nnnn21 (configuration not stated) | ? | 6% | -1% | 16% | -25% | -2%
COc1ccc(NC(=O)Cn2c(C)cc(=O)c3ccccc32)cc1 | 4% | 4% | -11% | · | 6% | 0%
COc1ccc(C(=O)n2cc(C(=O)c3cc(C)ccc3O)cn2)cc1 | 0.4µM* | 9% | -12% | 3%[10 µM] | 32µM* | -4%
